HSF1 activator = HSF-1 activators, primary screen, NIH3T3-HGL cells, MG132 stress, luminescence, single point | 1.7% of 300,000 active | NIH3T3-HGL HSF-1 luciferase reporter, 8 h; 100% = twice DMSO control signal | activation, % at 9 µM;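 active = mean replicate activation of at least 50% with a set share of replicates each reaching 50%; inconclusive = only one of those two conditions met; inactive = mean below 50% and too few replicates reaching it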;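 also: 0% = median of the neutral control wells and 100% = twice that signal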
esBAF inh = Bmi1 luciferase reporter increase in mESCs, primary screen, esBAF inhibitor project, mouse ES cells, Bmi1 luciferase knock-in, single point; 24 h; 100% = twice the neutral-well signal; reporter increase, % at 12.5 µM; 2% of 350,000 active; in the data active = activation above about 40%; inconclusive = no clear call, values can overlap the other calls;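 also: 0% = median of the plate's neutral control wells and 100% = double that signal; a rise in the Bmi1 reporter signal indicates esBAF inhibition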
MITF act = activators of MITF-driven TRPM1 promoter reporter, primary screen, cell-based, SK-MEL-5, luciferase, single point | SK-MEL-5 TRPM1-promoter luciferase, 24 h; % of positive control, neutral wells = 0 | activation, % at 12.5 µM | 0.75% of 300,000 active | AID 588334, 2011;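 active = mean activation of at least 80% with every replicate also reaching 80%; inconclusive = mean reaches 80% but some replicate falls short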;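 also: 0% = neutral control wells and 100% = parthenolide positive control wells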
HSF1 inhib = HSF1 inhibitors in luciferase reporter cells, primary screen, cell-based, NIH3T3, luminescence; NIH3T3-HGL HSE-luciferase, MG132-induced, luminescence 8 h; active compounds read low; activity change, negative = inhibition, % at 7.5 µM (by protocol); 0.77% of 300,000 active; AID 2098, 2009;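 active = more than half of replicate wells show activity change below -50%, luminescence cut by over half; inconclusive = some wells, but at most half, below -50%; inactive = no replicate well below -50%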;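 also: luciferase reports HSF-1 transcriptional activity via heat shock element; 0% = median of DMSO wells and -100% = zero luminescence signal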
Wnt act = Wnt/beta-catenin pathway activators, primary screen, cell-based, plate reader, single point. Wnt/beta-catenin reporter cell assay, activator. activation, % at 9.35 µM. 1.2% of 300,000 active. AID 743398, 2014; in the data active = activation above about 30%, passing the limit was not always enough; inconclusive = no clear call, values can overlap the other calls;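 also: 0% = neutral control wells and 100% = positive control wells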
Numbers without * were called inactive; ? = inconclusive; / = no result given. Shown are actives, neighbours in structure and some others; about 3.9% of the full set was active somewhere.

SMILES	HSF1 activator	esBAF inh	MITF act	HSF1 inhib	Wnt act
CNC[C@H]1Oc2ccc(N(C)C)cc2C(=O)N([C@@H](C)CO)C[C@H]1C	/	-4	/	/	/
CC1CCCC(C)N1C(=O)CSc1ccc(-c2ccc3c(c2)OCCO3)nn1 (stereo unspecified)	-91	3	22	-88*	-3
COc1ccc(C(=O)COc2ccc(F)cc2)c(O)c1	3	68*	74	3	0
CCC(=O)N(C)C[C@H]1Oc2ncc(C#Cc3ccccc3OC)cc2C(=O)N([C@@H](C)CO)C[C@@H]1C	/	4	/	/	/
CN1C(=O)c2cc(NC(=O)c3cnccn3)ccc2OC[C@H]2O[C@H](CC(=O)N[C@@H]3CCN(Cc4ccccc4)C3)CC[C@@H]21	/	-2	/	/	/
COC(=O)[C@@H](C)NC(=O)c1ccc2oc(CCc3ccccc3)nc2c1	26	66*	/	11	38*
COC(=O)c1sccc1NC(=O)Nc1ccc(C)cc1	/	44*	20	/	-2
COc1ccc(S(=O)(=O)Nc2cccc3c2O[C@H](CN(C)Cc2ccc4c(c2)OCO4)[C@@H](C)CN([C@H](C)CO)C3=O)cc1	/	-2	/	/	/
COc1ccc2c(C)c(Cl)c(=O)oc2c1	5	-5	2	-5	/
O=C(CC(=O)NCCc1ccccc1)NCCc1ccccc1	6	-2	-2	-1	0
N#C[C@H]1N[C@H](CO)[C@H]1c1ccc(C#Cc2cccnc2)cc1	/	1	/	/	/
O=C(CCNC(=O)c1ccccc1Cl)Nc1nc2ccc(F)cc2s1	/	52*	50	/	18
CCOC(=O)c1c(C)oc2c1c(C=NCc1ccccn1)c(O)c1ccccc12	/	/	-32	/	7
C/C=C/c1ccc([C@H]2[C@H](CO)N(C(=O)NCCC)[C@H]2CNC(=O)C2CC2)cc1	/	6	/	/	/
CCN(CC)C(=O)c1ccc2nc([C@H]3C[C@H](O)[C@@H](CO)O3)[nH]c2c1	/	6	/	/	0
Cc1noc(C)c1S(=O)(=O)N(C)C[C@@H]1OCCCC[C@H](C)Oc2ccc(NS(=O)(=O)c3cccs3)cc2C(=O)N([C@@H](C)CO)C[C@H]1C	/	3	/	/	/
FC(F)Oc1ccc(-c2csc(NNC3=NCCCCC3)n2)cc1	4	49*	-5	5	9
Cc1ccnc(NC(=O)c2ccc(S(=O)(=O)N3CCC(C)CC3)cc2)c1	9	/	97*	10	36*
C[C@@H]1CN([C@@H](C)CO)C(=O)Cc2cc(NC(=O)Cn3cnnn3)ccc2O[C@@H]1CN(C)C(=O)Nc1ccc(C(F)(F)F)cc1	/	5	/	/	/
CS(=O)(=O)N1[C@H](C#N)[C@@H](c2ccc(C#CC3CC3)cc2)[C@H]1CO	/	-4	/	/	/
Oc1oc(-c2ccccc2)nc1C=NCc1ccccc1	-16	56*	103*	-7	16
CN(C)c1cccc(/C=C(\C#N)c2ccccc2)c1	63*	-7	38	36	27
COc1ccc(OC(=O)c2ccncc2)cc1	2	0	/	-5	/
COc1ccc2c(COC(=O)c3n[nH]c4ccccc34)cc(=O)oc2c1	63*	46*	/	49	1
Cc1ccc(S(=O)(=O)N2C[C@@H](O)COC[C@H]3O[C@H](CC(=O)N[C@@H]4CCN(Cc5ccccc5)C4)CC[C@@H]32)cc1	/	7	/	/	/
SMILES	HSF1 activator	esBAF inh	MITF act	HSF1 inhib	Wnt act
CCCC(CCC(=O)Nc1nccs1)C(=O)O (stereo unspecified)	53*	/	4	7	0
Cc1ccc2nc(N3CCN(Cc4nnnn4Cc4ccccc4)CC3)c(C#N)cc2c1	-69	-8	-11	-62*	/
CNC[C@@H]1Oc2ccc(NC(=O)Nc3ccc(C(F)(F)F)cc3)cc2CC(=O)N([C@@H](C)CO)C[C@H]1C	/	-5	/	/	/
COc1cccc(NC(=O)Nc2ccc3c(c2)C(=O)N(C)[C@@H]2CC[C@@H](CC(=O)O)O[C@H]2CO3)c1	/	-3	/	/	/
Cc1ccc(N2C(=O)C3CC(c4ccccc4)=C4C5C=CC(C6C(=O)N(c7ccc(C)cc7C)C(=O)C56)C4C3C2=O)c(C)c1 (stereo unspecified)	88*	3	/	40	/
S=C1SCN(Cc2ccccc2)CN1Cc1ccccc1	10	-9	-2	0	-1
COc1cccc(NC(=O)c2ccc3c(c2)N(C)CCS3)c1	92*	51*	58	63	50*
COc1cccc(/C=C/C(=O)NCc2ccc3c(c2)OCO3)c1	-87	5	/	-85*	-2
Cc1cc(=O)oc2cc(NC(=O)c3ccc(OC(F)F)cc3)ccc12	31	57*	86*	10	11
C/C(Cl)=C/Cc1c(C)[nH]c2c(ccc3ccccc32)c1=O	12	-2	8	1	-1
CCC(=O)N1[C@@H](CO)[C@@H]2c3ccccc3N(C(=O)Nc3ccc(Cl)cc3)C[C@@H]21	/	12	/	/	/
O=C(O)COn1c(-c2ccccc2)nc2ccc(Cl)cc21	6	/	1	0	1
C[C@@H]1CN([C@@H](C)CO)C(=O)c2cc(NS(C)(=O)=O)ccc2O[C@@H](C)CCCCO[C@H]1CN(C)S(=O)(=O)c1cn(C)cn1	/	-3	/	/	/
CN(C)C(=O)C[C@H]1CC[C@@H]2[C@@H](COc3ccc(NC(=O)c4cnccn4)cc3C(=O)N2C)O1	/	-6	/	/	/
CN1CCc2c(sc3c2C(=O)NC(c2cccc(OC(=O)c4cccs4)c2)N3)C1 (stereo unspecified)	22	42*	/	10	14
COc1ccccc1-c1cnc2c(c1)C(=O)N([C@H](C)CO)C[C@@H](C)[C@@H](CN(C)C)O2	/	-3	/	/	/
COCCNC(=O)CSc1nc2ccc(N3CCOCC3)cc2c(=O)n1Cc1ccc(OC)cc1	26	78*	/	15	/
Cc1nn(Cc2ccccc2)c(C)c1NC(=O)c1noc2c1CCc1ccccc1-2	-72	-4	2	-67*	/
O=C(C[n+]1ccc(C(=O)N/N=C/c2ccc(O)cc2)cc1)c1ccccc1	-7	11	8	0	-2
CCN(C(=O)c1ccc2c(SCC(=O)O)c3c(nc2c1)CCC3)c1cc(Cl)ccc1OC	-79	-5	3	-73*	-3
COC(=O)c1nnn(CC(=O)NC(=O)Nc2ccc(F)cc2)c1C(=O)OC	55*	/	-1	5	-1
C[C@H](CO)N1C[C@H](C)[C@@H](CN(C)C(=O)Nc2ccc3c(c2)OCO3)Oc2ncc(-c3ccccc3)cc2C1=O	/	3	/	/	/
Cc1ccc(NC(=O)CSc2nc(O)c(Cc3ccccc3)c(=O)n2-c2ccccc2)cc1	5	25*	5	-3	-1
CCCn1nnc(NC(=O)c2cc3ccccc3o2)n1	17	50*	71	15	12
O=C(COc1ccccc1)NCCSCc1ccccc1Cl	70*	27	18	39	8
COc1cccc(/C=N/NC(=S)NC2CC3CCC2C3)c1OC (stereo unspecified)	12	5	/	2	-2
O=C(/C=C/c1ccc(Cl)cc1)NC(=S)Nc1ccc(CN2CCOCC2)cc1	86*	/	-6	53	-2
